Data published in PubChem BioAssay.
Values without a mark were called inactive. Active and inactive are the calls of the source.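 How the source made its calls, unless noted: active means mean inhibition above 46.68%, the untreated control wells mean plus 3 SD; inactive means the rest.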

molecular target: Nuclear receptor coactivator 1 (Homo sapiens) (UniProt Q15788); test: NCOA1 GAL4-fusion reporter inhibition – cell-based, luminescence, quadruplicate, confirmation (AID 588820); conditions: HEK293 GAL4-SRC1 luciferase reporter, at 3.6 µM, stronger effect = higher value;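 further: 0% = DMSO wells and 100% = gossypol 36 µM treated wells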
Sequence (Q15788 whole entry, looked up, the tested form may be a part): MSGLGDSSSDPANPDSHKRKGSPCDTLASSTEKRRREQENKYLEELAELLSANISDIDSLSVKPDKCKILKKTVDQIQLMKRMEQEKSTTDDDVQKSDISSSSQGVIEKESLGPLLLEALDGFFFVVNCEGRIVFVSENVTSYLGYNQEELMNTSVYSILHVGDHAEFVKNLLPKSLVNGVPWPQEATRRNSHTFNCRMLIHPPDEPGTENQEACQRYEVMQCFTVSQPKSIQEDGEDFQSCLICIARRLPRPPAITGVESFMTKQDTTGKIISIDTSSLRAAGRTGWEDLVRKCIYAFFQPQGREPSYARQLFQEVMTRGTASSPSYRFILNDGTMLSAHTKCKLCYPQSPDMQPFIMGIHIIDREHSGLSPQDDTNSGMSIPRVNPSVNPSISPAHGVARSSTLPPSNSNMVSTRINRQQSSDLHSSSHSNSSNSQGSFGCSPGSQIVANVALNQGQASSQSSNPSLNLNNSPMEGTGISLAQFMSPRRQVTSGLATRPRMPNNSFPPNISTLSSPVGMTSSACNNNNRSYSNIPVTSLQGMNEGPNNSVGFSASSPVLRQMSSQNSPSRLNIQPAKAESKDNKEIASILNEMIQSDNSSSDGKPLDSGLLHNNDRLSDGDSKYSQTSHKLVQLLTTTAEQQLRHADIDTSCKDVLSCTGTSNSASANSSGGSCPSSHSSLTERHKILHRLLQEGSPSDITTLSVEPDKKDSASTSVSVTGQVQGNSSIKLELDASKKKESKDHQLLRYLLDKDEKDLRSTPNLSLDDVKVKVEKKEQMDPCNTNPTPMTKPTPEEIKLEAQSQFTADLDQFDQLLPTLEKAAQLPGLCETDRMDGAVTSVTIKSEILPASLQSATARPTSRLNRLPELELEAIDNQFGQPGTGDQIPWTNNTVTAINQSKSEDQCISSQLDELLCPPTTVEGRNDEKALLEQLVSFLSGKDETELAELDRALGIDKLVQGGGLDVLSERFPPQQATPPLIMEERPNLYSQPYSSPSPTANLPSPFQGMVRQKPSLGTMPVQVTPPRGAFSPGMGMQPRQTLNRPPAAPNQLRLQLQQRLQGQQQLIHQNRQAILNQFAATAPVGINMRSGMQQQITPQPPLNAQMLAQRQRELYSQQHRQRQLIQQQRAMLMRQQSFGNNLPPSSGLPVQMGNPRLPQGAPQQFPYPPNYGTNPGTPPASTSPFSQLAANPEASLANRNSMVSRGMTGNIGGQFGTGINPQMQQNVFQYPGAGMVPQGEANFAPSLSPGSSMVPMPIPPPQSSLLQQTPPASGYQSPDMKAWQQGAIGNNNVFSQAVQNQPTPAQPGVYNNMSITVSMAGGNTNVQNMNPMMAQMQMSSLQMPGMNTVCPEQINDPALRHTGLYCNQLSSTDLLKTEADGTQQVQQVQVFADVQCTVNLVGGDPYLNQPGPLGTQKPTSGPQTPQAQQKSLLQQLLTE

| Structure (SMILES) | inhibition [%] |
| --- | --- |
| N#Cc1c(N)nc2c(c1-c1ccc(F)cc1)CCC2 | -6.03 |
| Cc1csc(N=Cc2ccc([N+](=O)[O-])o2)n1 | 30.6 |
| O=C(NCCC(=O)N1CCCC(C(F)(F)F)C1)c1ccc(Br)cc1 (stereo not given) | -7.52 |
| COc1ccc(-c2cn[nH]c2C)cc1 | -12 |
| COC(=O)c1ccc2c(c1)NC(=O)c1ccccc1S2 | -8.66 |
| CN1CCN(c2ccccc2/C=C2/C(=O)Nc3ccccc32)CC1 | -7.17 |
| O=C(Nc1nc(-c2ccc(F)c(F)c2)cs1)c1cnccn1 | 7.57 |
| CSc1nccc(Oc2cncc(Cl)c2)n1 | 8.08 |
| COc1cc2c(cc1OC)CN(CC(=O)Nc1cccc([N+](=O)[O-])c1)CC2 | 4.85 |
| Cc1nc2ccccc2c(N)c1C(=O)/C=C/c1ccccc1 | 28.7 |
| CCn1cc(C(=O)NCC(OC)OC)c(=O)c2cc(S(=O)(=O)N(C)C3CCCCC3)ccc21 | 11.4 |
| CCOC(=O)c1ccc(S(=O)(=O)N2CCN(C(C)=O)CC2)cc1 | -14.4 |
| Cc1ccc(O)c(Nc2ncnc3ccc([N+](=O)[O-])cc23)c1 | 17.6 |
| O=C(COc1ccc(Cl)cc1Cl)NN1C(=O)C2C3C=CC(C3)C2C1=O (stereo not given) | -1.23 |
| CSc1ccc(CN2CCN(Cc3ccc([N+](=O)[O-])cc3)CC2)cc1 | -10.7 |
| CN(CC(=O)Nc1ccc(Cl)c(C(F)(F)F)c1)C(=O)C1CC(=O)N(c2ccc3c(c2)OCCO3)C1 (stereo not given) | 17.4 |
| CCc1noc(C)c1C(=O)Nc1ccccc1N1CCOCC1 | -11 |
| COc1cc(NC(=O)c2cccc3c(-c4cccnc4)coc23)cc(OC)c1OC | -19.1 |
| O=S(=O)(Nc1ccc2c(c1)OCCO2)c1cccs1 | 1.12 |
| Cc1cc(C)c2nc(NNC(=O)c3ccc(S(=O)(=O)N4CC(C)CC(C)C4)cc3)sc2c1 (stereo not given) | 32.4 |

| Structure (SMILES) | inhibition [%] |
| --- | --- |
| O=c1[nH]nnc2c1ncn2C1OC(CO)C(O)C1O (stereo not given) | 0.97 |
| CCC1(c2ccc(F)cc2)NC(=O)N(CC(=O)NCC(=O)Nc2cccc(C)c2C)C1=O (stereo not given) | 6.24 |
| CCN1C(=O)c2cccc3c(S(=O)(=O)Nc4ccc(O)c(C(=O)O)c4)ccc1c23 | 5.84 |
| COc1ccc(C(=O)c2c(C)c3ccccc3n2CC(O)CNC(C)C)cc1 (stereo not given) | -15.4 |
| COc1ccccc1NC(=O)NC1(C(=O)N2CCCCC2)CCCCC1 | 4.76 |
| COc1cc2c(cc1OC)C(NC(=O)C(F)(F)F)CNC2=O (stereo not given) | 45.5 |
| CN(C)CCNC(=O)c1cccc2nc3c(ccc4ccccc43)nc12 | 30.5 |
| O=C(Cc1ccsc1)N1CCN(S(=O)(=O)c2cc(C(F)(F)F)cc(C(F)(F)F)c2)CC1 | -14.2 |
| CC1CCN(C(=O)c2scc3c2OCCO3)CC1 | 18.3 |
| Cc1cc2c(NCc3ccccc3)ncnc2s1 | 5 |
| N#CCCN(C(=O)COC(=O)c1ccc2c(=O)n3c(nc2c1)CCC3)c1ccc(F)cc1 | -14.7 |
| O=C(Cc1cccs1)N(CC1CCCO1)C1(C(=O)NC2CCCCC2)CCCCC1 (stereo not given) | 7.13 |
| COc1ccc(S(=O)(=O)N2CCOC23CCN(S(=O)(=O)c2ccc(Cl)cc2)CC3)cc1 | -7.54 |
| Cc1cc(-c2ccc(F)cc2)n2ncc(-c3ccccc3)c2n1 | -87.3 |
| CC1(C)Cc2nc(N)c(=O)sc2C1 | -1.79 |
| NS(=O)(=O)c1ccc(CCNC(=O)c2ccc(C#CC3(O)CCCCC3)cc2)cc1 | -44 |
| COc1ccccc1NC(=O)c1cc(S(=O)(=O)NC2CCCC2)ccc1F | 3.42 |
| Cc1ccccc1N(C(=O)c1csnn1)C(C(=O)NC1CCCCC1)c1ccncc1 (stereo not given) | -16 |
| COc1cccc(NC(=O)CN(C)CC(=O)Nc2ccc(Cl)cc2[N+](=O)[O-])c1 | 26.6 |
| CCN(CC)CCNc1nc2cc(OC)c(OC)cc2c2nc(-c3ccccc3)nn12 | 9.19 |

tested on: not listed separately; test: repression of VP16-driven luciferase reporter – cell-based, luminescence, high throughput, counter-screen for SRC1 inhibitor project (AID 588824; in the data active means inhibition above about 25%); conditions: cell-based VP16 transactivation luciferase luminescence; at 3.6 µM; stronger effect = higher value

| Structure (SMILES) | inhibition |
| --- | --- |
| N#Cc1c(N)nc2c(c1-c1ccc(F)cc1)CCC2 | -10.2% |
| Cc1csc(N=Cc2ccc([N+](=O)[O-])o2)n1 | 32.2% (active) |
| O=C(NCCC(=O)N1CCCC(C(F)(F)F)C1)c1ccc(Br)cc1 (stereo not given) | -9.82% |
| COc1ccc(-c2cn[nH]c2C)cc1 | 5.39% |
| COC(=O)c1ccc2c(c1)NC(=O)c1ccccc1S2 | -1.54% |
| CN1CCN(c2ccccc2/C=C2/C(=O)Nc3ccccc32)CC1 | 10.8% |
| O=C(Nc1nc(-c2ccc(F)c(F)c2)cs1)c1cnccn1 | -11.4% |
| CSc1nccc(Oc2cncc(Cl)c2)n1 | 5.07% |
| COc1cc2c(cc1OC)CN(CC(=O)Nc1cccc([N+](=O)[O-])c1)CC2 | 6.41% |
| Cc1nc2ccccc2c(N)c1C(=O)/C=C/c1ccccc1 | 31.6% (active) |
| CCn1cc(C(=O)NCC(OC)OC)c(=O)c2cc(S(=O)(=O)N(C)C3CCCCC3)ccc21 | 19.8% |
| CCOC(=O)c1ccc(S(=O)(=O)N2CCN(C(C)=O)CC2)cc1 | -6.09% |
| Cc1ccc(O)c(Nc2ncnc3ccc([N+](=O)[O-])cc23)c1 | 23.6% |
| O=C(COc1ccc(Cl)cc1Cl)NN1C(=O)C2C3C=CC(C3)C2C1=O (stereo not given) | -10.4% |
| CSc1ccc(CN2CCN(Cc3ccc([N+](=O)[O-])cc3)CC2)cc1 | 26.8% (active) |
| CN(CC(=O)Nc1ccc(Cl)c(C(F)(F)F)c1)C(=O)C1CC(=O)N(c2ccc3c(c2)OCCO3)C1 (stereo not given) | 14% |
| CCc1noc(C)c1C(=O)Nc1ccccc1N1CCOCC1 | 1.51% |
| COc1cc(NC(=O)c2cccc3c(-c4cccnc4)coc23)cc(OC)c1OC | 28.3% (active) |
| O=S(=O)(Nc1ccc2c(c1)OCCO2)c1cccs1 | -9.45% |
| Cc1cc(C)c2nc(NNC(=O)c3ccc(S(=O)(=O)N4CC(C)CC(C)C4)cc3)sc2c1 (stereo not given) | 30.2% (active) |

| Structure (SMILES) | inhibition |
| --- | --- |
| O=c1[nH]nnc2c1ncn2C1OC(CO)C(O)C1O (stereo not given) | 17.6% |
| CCC1(c2ccc(F)cc2)NC(=O)N(CC(=O)NCC(=O)Nc2cccc(C)c2C)C1=O (stereo not given) | 6.8% |
| CCN1C(=O)c2cccc3c(S(=O)(=O)Nc4ccc(O)c(C(=O)O)c4)ccc1c23 | -15.2% |
| COc1ccc(C(=O)c2c(C)c3ccccc3n2CC(O)CNC(C)C)cc1 (stereo not given) | -0.38% |
| COc1ccccc1NC(=O)NC1(C(=O)N2CCCCC2)CCCCC1 | 10.3% |
| COc1cc2c(cc1OC)C(NC(=O)C(F)(F)F)CNC2=O (stereo not given) | 22.3% |
| CN(C)CCNC(=O)c1cccc2nc3c(ccc4ccccc43)nc12 | 40.4% (active) |
| O=C(Cc1ccsc1)N1CCN(S(=O)(=O)c2cc(C(F)(F)F)cc(C(F)(F)F)c2)CC1 | 0.11% |
| CC1CCN(C(=O)c2scc3c2OCCO3)CC1 | 8.58% |
| Cc1cc2c(NCc3ccccc3)ncnc2s1 | 18.8% |
| N#CCCN(C(=O)COC(=O)c1ccc2c(=O)n3c(nc2c1)CCC3)c1ccc(F)cc1 | 2.54% |
| O=C(Cc1cccs1)N(CC1CCCO1)C1(C(=O)NC2CCCCC2)CCCCC1 (stereo not given) | 14.9% |
| COc1ccc(S(=O)(=O)N2CCOC23CCN(S(=O)(=O)c2ccc(Cl)cc2)CC3)cc1 | -6.07% |
| Cc1cc(-c2ccc(F)cc2)n2ncc(-c3ccccc3)c2n1 | -34.6% |
| CC1(C)Cc2nc(N)c(=O)sc2C1 | 5.55% |
| NS(=O)(=O)c1ccc(CCNC(=O)c2ccc(C#CC3(O)CCCCC3)cc2)cc1 | -3.61% |
| COc1ccccc1NC(=O)c1cc(S(=O)(=O)NC2CCCC2)ccc1F | 5.69% |
| Cc1ccccc1N(C(=O)c1csnn1)C(C(=O)NC1CCCCC1)c1ccncc1 (stereo not given) | -5.53% |
| COc1cccc(NC(=O)CN(C)CC(=O)Nc2ccc(Cl)cc2[N+](=O)[O-])c1 | 14.7% |
| CCN(CC)CCNc1nc2cc(OC)c(OC)cc2c2nc(-c3ccccc3)nn12 | 33.3% (active) |
